Source: PubChem BioAssay (National Center for Advancing Translational Sciences (NCATS))
Shown are actives, neighbours in structure and some others; about 8.3% of the full set was active somewhere.
RORg inh = ROR gamma (mouse) transcription inhibition; Potency, µM (top dose mostly 53.6 µM), hits mostly inhibitors; P51450; Drosophila S2 Gal4-RORgamma UAS-luciferase reporter, 20 h; AID 2551; hit rate 5.4% among 310,000; also: nearly all actives have a fitted effect of over 60% in size
Target sequence (P51450 whole entry, looked up, the tested form may be a part): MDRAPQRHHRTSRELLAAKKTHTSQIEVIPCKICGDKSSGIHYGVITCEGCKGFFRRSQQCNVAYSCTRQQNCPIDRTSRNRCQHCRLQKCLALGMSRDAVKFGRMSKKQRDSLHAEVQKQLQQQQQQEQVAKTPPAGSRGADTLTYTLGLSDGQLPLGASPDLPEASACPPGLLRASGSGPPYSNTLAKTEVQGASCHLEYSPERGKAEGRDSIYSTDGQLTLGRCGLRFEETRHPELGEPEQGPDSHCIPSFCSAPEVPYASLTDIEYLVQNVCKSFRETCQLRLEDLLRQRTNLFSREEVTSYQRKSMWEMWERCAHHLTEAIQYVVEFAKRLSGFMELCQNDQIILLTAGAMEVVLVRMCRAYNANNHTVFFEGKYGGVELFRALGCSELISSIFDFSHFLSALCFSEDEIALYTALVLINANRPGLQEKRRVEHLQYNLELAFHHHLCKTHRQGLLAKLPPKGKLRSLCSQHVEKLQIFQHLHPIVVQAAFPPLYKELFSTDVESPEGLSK
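Luciferase reporter read in Schneider cells carrying Gal4-RORγ (mouse) and UAS-Photinus luciferase; cells given compound 1 h before 700 uM copper sulfate induction, then incubated 20 h at ambient temperature.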
BCR signal inh = blocks chronic active B-cell receptor signaling | Potency, µM (doses to about 46.1 µM), most hits filed as inhibitors | hit rate 0.05% among 340,000 | ABC-DLBCL IkBa-CBG/CBR reporter, luminescence ratio, 4 h; active = well fitted inhibition curve with a large enough effect in the signal ratio, with a control signal flat, not every such curve was filed as active; inconclusive = small, poorly fitted or top-dose-only effect, or effect the other way, or a change in a side signal; the % refers to the signal ratio
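Compounds up to 46 uM were incubated four hours with TMD8 cells whose green CBG68 luciferase is fused to IkappaBalpha; red CBR luminescence normalised the signal, and concentration-effect curves were fitted to fusion, red and ratio data.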
SW480 rereplic = DNA re-replication induction in SW480 cells; Potency, µM (titrated, usually from 46.1 µM), hits mostly activators; SW480 DNA re-replication, Hoechst DNA content imaging, 48 h; hit rate 1.8% among 340,000; AID 624297; also: nearly all actives have a fitted effect of over 55% in size
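Compounds, transferred as 23 nL by pin tool, were incubated with cells for 48 hr; DNA content per nucleus was then quantified by Hoechst staining and fluorescence plate imaging.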
Giardia killer = kills Giardia lamblia | activity change, % at 7.66 µM, hits read low | AID 540267 | Giardia lamblia trophozoite viability | hit rate 0.15% among 340,000; in the data active = activity change below about -80%; inconclusive = between about -30% and that limit;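 also: parasites exposed to compound for two days anaerobically before the ATP read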
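Viability, read as ATP luminescence: trophozoites at 100 cells/well, compound added, 48 hrs anaerobic at 37 deg C, then 15-30 min room-temperature development before reading.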
MCF10A rerep = DNA re-replication induction in MCF 10a cells. MCF 10A DNA re-replication, Hoechst nuclear intensity, 48 h. Potency, µM (highest dose often 46.1 µM), most hits filed as activators. hit rate 2.9% among 350,000. AID 624296; also: nearly all actives have a fitted effect of over 50% in size
VP16 counter = counter-screen for ROR gamma inhibitors: Gal4-VP16 reporter | Drosophila S2 Gal4-VP16 UAS-luciferase, luminescence, 20 h | Potency, µM (doses to about 53.6 µM), hits mostly inhibitors | hit rate 3.5% among 310,000 | AID 2546;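 also: Gal4-VP16 expression switched on by copper sulfate through the metallothionein promoter; nearly all actives have a fitted effect of over 50% in size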
Of the large screens only hits and unclear results are named; the others gave an inactive call. Unless noted, calls follow the shape of the dose curve; as a rule, active = well fitted curve in the direction sought with a large enough effect; inconclusive = small, poorly fitted or top-dose-only effect, or another doubt; inactive = no such curve, though single readings can be large; an effect the other way counts as inactive or inconclusive.

COc1cc(/C=N/O)cc(Br)c1OCc1ccc(Cl)cc1	RORg inh 5.6µM, BCR signal inh inconclusive, SW480 rereplic inconclusive, MCF10A rerep 18µM, VP16 counter inconclusive
N#CCN1CCC2(O)CCCCC2C1c1ccc2c(c1)OCO2 (stereo not drawn)	none
Cn1cccc1C(=O)NC(=O)COC(=O)CCNS(=O)(=O)c1ccc(Cl)cc1	BCR signal inh inconclusive (no result: RORg inh, VP16 counter)
Cc1ccc(NC(=S)N/C(=N/S(=O)(=O)c2ccccc2)c2ccccc2)cc1	RORg inh inconclusive, BCR signal inh inconclusive, SW480 rereplic inconclusive, VP16 counter 13µM
COCCCNC(=O)c1cc(S(=O)(=O)NCCCN2CCCC2=O)ccc1Cl	none (no result: RORg inh, VP16 counter)
N/C(=N\c1nc2ccccc2o1)NC(=O)c1ccccc1F	RORg inh 2.5µM, BCR signal inh inconclusive, VP16 counter 7.9µM
CNC(=O)c1c(NC(=O)c2ccc(S(=O)(=O)N3CCCC3)cc2)sc2c1CCN(C(C)C)C2	BCR signal inh inconclusive (no result: SW480 rereplic, Giardia killer, MCF10A rerep)
S=c1[nH]nc(-c2ccc(Cl)cc2Cl)n1-c1ccc2c(c1)OCCO2	RORg inh 3.5µM
CC(C)c1ccc(/C=N/n2cnnc2)cc1	BCR signal inh inconclusive
CCc1noc(C)c1C(=O)Nc1nc2c(C)cc(C)cc2s1	BCR signal inh inconclusive, MCF10A rerep inconclusive (no result: RORg inh, VP16 counter)
CC(C)=CCN1CCN(Cc2cn(C(C)C)c3ccccc23)CC1CCO (stereo not drawn)	none
CC(C)(C)OC(=O)N1CCCC(C(=O)Nc2cccc(C(=O)NC3CC3)c2)C1 (stereo not drawn)	none (no result: RORg inh, BCR signal inh, VP16 counter)
COc1ccc(CCNC(=O)c2cc3c(=O)n4cccc(C)c4nc3n(Cc3ccncc3)c2=N)cc1	none (no result: SW480 rereplic, Giardia killer, MCF10A rerep)
CCN(CC)CCN(C(=O)/C=C/c1cccs1)c1nc2ccc(C)cc2s1	none
CC1(C)CC(C)(O)N(Cc2ccccc2)C(=S)N1 (stereo not drawn)	RORg inh 13µM, VP16 counter 16µM
COc1ccc(-c2nnc(NC(=O)c3ccc4c(c3)OCCO4)o2)cc1	RORg inh 1.1µM, BCR signal inh inconclusive, VP16 counter 1.3µM
O=[N+]([O-])c1ccc(NC(=S)NCCc2ccc(Cl)cc2)cc1	RORg inh 0.63µM, BCR signal inh inconclusive, MCF10A rerep inconclusive, VP16 counter 3.5µM
C#CCn1cc(/C=N/Nc2nc3ccccc3[nH]2)c2ccccc21	RORg inh 16µM, BCR signal inh inconclusive, SW480 rereplic inconclusive, MCF10A rerep inconclusive, VP16 counter inconclusive
COc1cc(C(=O)NNc2nc3cc4c(cc3s2)OCO4)cc(OC)c1OC	RORg inh inconclusive, MCF10A rerep inconclusive, VP16 counter 13µM
CCOC(=O)CN1C(=O)S/C(=C\c2ccc(-c3cccc(C(=O)O)c3C)o2)C1=O	none (no result: RORg inh, BCR signal inh, VP16 counter)
Cc1ccc(C(=O)NC2CCN(CC(=O)Nc3cccc([N+](=O)[O-])c3)CC2)cc1	none
CN(C)CCCNc1cc(C(C)(C)C)nc2c(-c3ccccc3)cnn12	RORg inh 1.41µM, BCR signal inh inconclusive, SW480 rereplic inconclusive, MCF10A rerep inconclusive, VP16 counter 2.51µM
CCOc1ccc(S(=O)(=O)N(CC(=O)N2CCC(C(N)=O)CC2)c2ccc(F)cc2)cc1	none
CN(C)NC(=S)Nc1ccc(Cl)cc1	RORg inh inconclusive, MCF10A rerep inconclusive, VP16 counter 2.24µM
CCCn1c(-c2cccs2)nc2nc3ccccc3nc21	none
COCCn1c(C)cc(C(=O)COC(=O)c2cccc(O)c2)c1C	RORg inh 0.355µM, Giardia killer inconclusive, VP16 counter 0.631µM
CCC[n+]1cn(/C(C(=S)Nc2cccc(Cl)c2C)=C(/[O-])c2ccc(OC)c(OC)c2)c2ccccc21	RORg inh 14µM, VP16 counter inconclusive
COC(=O)c1ccc(/C=C/c2nc3ccccc3c(=O)[nH]2)cc1	RORg inh inconclusive, VP16 counter inconclusive
Cc1ccc(/C=N/NC(=O)c2cc(-c3ccc(C)o3)[nH]n2)cc1	BCR signal inh inconclusive, SW480 rereplic inconclusive, MCF10A rerep 4.61µM
COc1ccccc1/C=C/C=N/NC(=O)c1ccco1	RORg inh inconclusive, BCR signal inh inconclusive, VP16 counter inconclusive
O=C(N/N=C/c1cccc(O)c1)c1ccc2c(c1)OCCO2	RORg inh 3.2µM, BCR signal inh inconclusive, Giardia killer inconclusive, VP16 counter 6.3µM
CCN(CC)S(=O)(=O)c1ccc(N/N=C/c2ccc(O)cc2)nc1	BCR signal inh inconclusive
CCNc1nc(NCC)nc(ON=C(C)C)n1	RORg inh inconclusive (no result: SW480 rereplic, Giardia killer, MCF10A rerep)
COc1ccc(C2c3c(ncn(CCN4CCOCC4)c3=N)Oc3ccc4ccccc4c32)cc1OC (stereo not drawn)	BCR signal inh inconclusive, SW480 rereplic inconclusive, MCF10A rerep inconclusive, VP16 counter 12.6µM
CCN(CC)C(=O)c1sc2c(c1C)c(=O)n(-c1ccc(Cl)c(Cl)c1)c(=O)n2CC(=O)Nc1cccc(OC)c1	none (no result: RORg inh, SW480 rereplic, Giardia killer, MCF10A rerep, VP16 counter)
COc1cc2c(C#N)c(N3CCN(c4ccccc4OC)CC3)nc(N)c2c(N)n1	BCR signal inh inconclusive, SW480 rereplic inconclusive, MCF10A rerep 10.3µM
Fc1ccccc1COc1ccccc1/C=N/Nc1nc(N2CCCC2)nc(N2CCCC2)n1	RORg inh 6.31µM, VP16 counter 12.6µM
Fc1ccc(NC(=S)Nc2cccc3ccccc23)cc1	RORg inh inconclusive, VP16 counter inconclusive
CCOc1ccc2nc(NC(=O)C3CCCN(S(=O)(=O)c4cccs4)C3)sc2c1 (stereo not drawn)	RORg inh inconclusive
COc1ccc(-c2cn3c(C)c(C(=O)Nc4cccc(C)n4)sc3n2)cc1	RORg inh 7.1µM, BCR signal inh inconclusive, MCF10A rerep inconclusive, VP16 counter 11µM
O=C(N/N=C1\CCc2ccccc21)c1ccccc1O	RORg inh inconclusive, BCR signal inh inconclusive, Giardia killer inconclusive, VP16 counter inconclusive
Cc1cc(N2CCOCC2)nc2ccc(NC(=S)N3CCCCC3C)cc12 (stereo not drawn)	RORg inh inconclusive, BCR signal inh inconclusive, SW480 rereplic 18µM, MCF10A rerep 15µM
CCN(C[C@H]1N[C@@](C)(C(=O)OC)[C@H]2C(=O)N(C)C(=O)[C@@H]12)S(=O)(=O)c1ccc(OC)cc1	SW480 rereplic inconclusive (no result: RORg inh, VP16 counter)
CCOC(=O)CSC1=NC(=O)/C(=C\c2ccc(Cl)cc2)S1	BCR signal inh inconclusive, SW480 rereplic inconclusive, MCF10A rerep inconclusive, VP16 counter 13µM
CC1CCN(CC(=O)Nc2ccccc2Sc2ccccc2)CC1	BCR signal inh inconclusive, SW480 rereplic inconclusive, MCF10A rerep 14.6µM, VP16 counter inconclusive
CC(C)C(NC(=O)c1ccc(Br)cc1)C(=O)NC1=NCCS1 (stereo not drawn)	none
Cc1ccccc1/C=C\c1nc2ccccc2c(=O)[nH]1	BCR signal inh inconclusive, SW480 rereplic inconclusive, MCF10A rerep inconclusive
OCCNC(=S)Nc1ccc(Oc2ccccc2)cc1	none
O=[N+]([O-])c1ccc(C[n+]2cccc3c4ccccc4ccc32)cc1	SW480 rereplic inconclusive
O=C(Cc1ccc(Cl)cc1)NC(=S)Nc1ccccc1N1CCOCC1	RORg inh 5µM, BCR signal inh inconclusive, MCF10A rerep inconclusive, VP16 counter 5µM
CCOC(=O)c1ccc(S(=O)(=O)NNc2ccc(C(F)(F)F)cn2)cc1	BCR signal inh inconclusive (no result: RORg inh, VP16 counter)
CCOc1ccccc1NC(=S)NC1CCCCC1	none
NC(=S)N/N=C/c1ccc(/C=N/NC(N)=S)cc1	SW480 rereplic 18.4µM, MCF10A rerep inconclusive
